# Several values for one entry are separate records, joined by “and”; a condition that tells them apart may be missing. Equal entries are not always repeated. About 83,000 compounds went through this panel and 20% of them were active in at least one assay; those are over-represented in the sample as a whole.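 Cells were grown in 96-well plates and exposed to the test compound at a single concentration for 48 hours; results are reported as percent growth, with values below 10 considered active.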 Values without a mark were called inactive.
# Test system: NCI-H322M lung
# Assay: NCI-60 one-dose screen, 48 h (100 = growth as untreated, 0 = no growth, -100 = all killed)
# Conditions: 10 µM unless noted
row,SMILES,growth
1,CCCCNC(=O)c1ccccc1C,89.4%
2,CC1(C)CC(=O)NC1=O,94.2%
3,COc1ccc(C(=O)C(O)c2ccc(OC)cc2)cc1 (centres undefined),96.6% and 102%
4,COc1ccc2nccc(Cl)c2c1,97.1%
5,O=C(c1ccccc1)C1(Br)CCCCC1,93.4%
6,CN(C=O)c1ccccc1,98.5%
7,CCOCCC(=O)O,113%
8,Cc1cc2ccccc2c2cc3ccccc3cc12,85.9%
9,CS(=O)(=O)OCC1NC(=O)C(COS(C)(=O)=O)NC1=O (centres undefined),98.8% and 103%
10,Clc1ccc(/C=C/c2ccc3ccccc3n2)cc1,38.8% and 90.3% and 86.1%
11,CCOC(=O)C1=CC(=O)CC(C)(C)O1,99.2% and 125%
12,CC(=O)Oc1cc(C)c(OC(C)=O)c(C)c1C,112%
13,COc1ccc(/C=N/Nc2nc3ccccc3s2)cc1,86.7%
14,CC1CCC(=O)N1c1ccc(N)cc1 (centres undefined),96.4%
15,Cc1ccc(N)cc1S(=O)(=O)O,125% and 113%
16,CCOC(C)=N,146%
17,O=C(c1ccc(Cl)cc1)C1C(c2ccccc2)C1[N+](=O)[O-] (centres undefined),89.8%
18,CC(CN(C)C)CN1c2ccccc2Sc2ccccc21 (centres undefined),73.1% and 83.9% and 65.2%
19,CCCC(=O)OCC(COC(=O)CCC)OC(=O)CCC,93.9%
20,COc1ccccc1OCC(O)CO (centres undefined),75.7% and 115%

row,SMILES,growth
1,CC1(C)OC(=O)C(=Cc2ccc(C#N)cc2)C(=O)O1,113% and 103%
2,CCC(=O)Oc1ccc(OCc2ccccc2)cc1,120% and 92.3%
3,O=C(c1ccncc1)c1c(Cc2ccccc2)ccc2ccccc12,74.2%
4,CCCC(=O)Oc1ccc2ccccc2c1,109%
5,CCOC(=O)C1=C(C)NC(C)=C(C(=O)OCC)C1,108% and 102%
6,C/C(CC(C)C)=N/NC(N)=S,96.9%
7,OCc1cccc(F)c1,90.2%
8,Cc1cc(=NO)cc(C)n1O,94.3%
9,OCc1ccccc1F,105%
10,COc1cc(Cl)ccc1C,85.6%
11,COC(=O)c1nc(=S)[nH]c(C(=O)OC)c1C(=O)c1ccc(OC)cc1,104%
12,CCN(CC)C(=S)SCCO,97.1%
13,OCCSc1ccc(Cl)cc1,114% and 96%
14,Nc1nc(-c2ccccn2)cc(-c2cc(-c3ccccn3)nc(N)n2)n1,94.3%
15,COc1cc(C2c3cc4c(cc3C(OC(=O)C[n+]3ccccc3)C3COC(=O)C23)OCO4)cc(OC)c1OC (centres undefined),33%
16,CSc1nc(N)c(N)c(N)n1,106%
17,C/C=C(/C(=O)NC(N)=O)C(C)C,109%
18,CC(O)CCNC(c1ccccc1)C(O)c1ccccc1 (centres undefined),112%
19,Cc1c(Cl)c(C)c(Cc2c(C)c(Cl)c(C)c(Cl)c2O)c(O)c1Cl,16.1%

# From PubChem BioAssay (NCI)
